# Compounds without any hit were thinned out: in the full panel of roughly 83,000, 20% have a hit.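 The test compound was applied at a single concentration to cells in 96-well plates for 48 hours, and percent growth was recorded.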 Values without a mark were called inactive. The source made the active and inactive calls. How the source made its calls: active means growth percent below 10; inactive means the rest.
# Key:
# Assay in all cases: NCI-60 one-dose screen, 48 h (100 = growth as untreated, 0 = no growth, -100 = all killed)
# Details in all cases: 10 µM unless noted
# T-47D breast = system: T-47D breast
# MDA-MB-435 melanoma = system: MDA-MB-435 melanoma
# SW-620 colon = system: SW-620 colon
# MCF7 breast = system: MCF7 breast
# HCT-116 colon = system: HCT-116 colon
# HCC-2998 colon = system: HCC-2998 colon
# KM12 colon = system: KM12 colon
# BT-549 breast = system: BT-549 breast
Compound,growth (T-47D breast),growth (MDA-MB-435 melanoma),growth (SW-620 colon),growth (MCF7 breast),growth (HCT-116 colon),growth (HCC-2998 colon),growth (KM12 colon),growth (BT-549 breast)
O=[N+]([O-])c1ccc(NS(=O)(=O)c2ccc(Cl)c(Cl)c2)cc1,60.2%,88.9%,103%,79.7%,85.3%,68.9%,90.1%,
C1=C(Cc2ccccc2)n2cnc3ncnc(c32)S1,29.6%,26.5%,69%,20.3%,57.1%,70.2%,69.6%,
CCN(CC)c1ccc(N=C2C=CC(=O)C=C2NC(C)=O)cc1,82.5%,124%,89%,82.6%,97.9%,,,
C[C@@H]1[C@H]2[C@H](C=C3[C@@H]4CC[C@H]5Cc6nc7c(nc6C[C@]5(C)[C@H]4C[C@@H](O)[C@@]32C)C[C@@H]2CC[C@H]3C4=C[C@@H]5O[C@@]6(CC[C@](C)(CO)O6)[C@@H](C)[C@@]5(O)[C@@]4(C)[C@H](O)C[C@@H]3[C@@]2(C)C7)O[C@]12CCC(C)(C)O2,7.03% (active),51.8%,8.02% (active),15.5%,9.68% (active),66.5%,28.7%,
Cc1cc(=O)[nH]c(/C(=N/Nc2ccccc2)C(=O)c2ccc(Cl)cc2)n1,77%,108%,94.6%,90.1%,86.9%,109%,102%,
O=C(c1ccccc1)c1ccc(Oc2ccc([N+](=O)[O-])cc2[N+](=O)[O-])cc1,66.1%,-43.7% (active),3.07% (active),15.6%,-12.8% (active),97.8%,-17.8% (active),
CC(C)=CCNc1ncnc2c1ncn2C1OC(COP(=O)(O)O)C(O)C1O (stereo unspecified),3.18% (active),56.7%,,16.5%,19.2%,69.6%,69.6%,2.41% (active)
C=C(CN1CCc2c([nH]c3ccccc23)C1)c1ccc(C(=O)Nc2ccon2)cc1,22.8%,101%,,87.7%,91.9%,,141%,55.4%
COC(=O)c1c(NC(=O)CSc2nnnn2-c2ccc(OC)cc2)sc(C)c1C,92.5%,109%,,85.8%,92.1%,,98.7%,99.6%
Cc1cc(Br)c(C)cc1Br,92.5%,99.8%,108%,98.2%,99.1%,115%,103%,
COc1ccc2c(c1)[n+](=O)c(/C=C/C(=O)c1cc(OC)c(OC)c(OC)c1)c(C)n2[O-],28.3%,34.6%,,18.1%,17.9%,,80.9%,73.3%
COc1cnc2c(c1)C(=O)c1c-2n(CCCN2CCOCC2)c(=O)c2cc(F)ccc12,-16% (active),-14.2% (active),6.66% (active),1.93% (active),-77.1% (active),13.2%,-14.4% (active),
COc1ccc(NC(=O)c2ccc(-c3ccccc3)cc2)c(C(N)=O)c1,88.6%,98.5%,110%,96.6%,106%,102%,99.2%,
CCOc1cc(/C=C/C(=O)CC(=O)/C=C/c2ccc(OC(=O)CNc3nc4ccc(OC)cc4s3)c(OCC)c2)ccc1OC(=O)CNc1nc2ccc(OC)cc2s1,79.7%,-22.2% (active),17.9%,9.28% (active),4.31% (active),39.6%,9.4% (active),
COc1ccc(-n2cnc3cc(C(=O)N4CCCCC4)ccc32)cc1,91%,102%,104%,103%,98.3%,104%,107%,
O=c1sc2ncnc3ncn1c32,34.5%,29.5%,73.1%,22.4%,50.9%,79.5%,70%,
Cc1nn(-c2ccccc2)cc1/C=C1\SC(N2CCCCC2)=NC1=O,82.4%,92%,79.8%,55.8%,46.7%,94.5%,,
N[C@H](CS)C(=O)O,103%,104%,106%,87.9%,112%,112%,109%,

Compound,growth (T-47D breast),growth (MDA-MB-435 melanoma),growth (SW-620 colon),growth (MCF7 breast),growth (HCT-116 colon),growth (HCC-2998 colon),growth (KM12 colon),growth (BT-549 breast)
C[C@H](C(=O)N[C@@H](Cc1ccc(-c2ccccc2)cc1)C(=O)NC1CC(C)(C)N(C)C(C)(C)C1)c1ccc(-c2ccccc2)c(F)c1,-52.7% (active),-84.9% (active),-76.8% (active),-79.6% (active),-87.6% (active),-86.8% (active),-78.6% (active),
OCc1n(Cc2ccc3ccccc3c2)cc[n+]1Cc1ccc2ccccc2c1,31.3%,5.53% (active),,61.8%,35.6%,39.8%,39.3%,31.2%
Nc1nc2c(c(=O)[nH]1)C1(C(=O)Nc3ccccc31)c1c(nc(N)[nH]c1=O)N2,92.3%,106%,,94.8%,116%,,101%,102%
Cc1n(Cc2ccc3ccccc3c2)cc[n+]1Cc1ccc2ccccc2c1,0.847% (active),-14.6% (active),18.7%,7.52% (active),6.14% (active),7.45% (active),-9.94% (active),
Cn1c(=O)c2[nH]c(=S)n(Cc3ccccc3)c2n(C)c1=O,98.8%,119%,,101%,98.2%,,109%,106%
Cc1ccc2c(c1)C(=O)/C(=C\Nc1ccc(C(N)=O)cc1)C(O)O2 (stereo unspecified),73.9%,98.4%,,96.6%,93.5%,,88.2%,82.4%
COc1cc(/C=C/c2cc(/C=C/c3ccc(O)c(OC)c3)n(C(=O)c3ccc(Cl)cc3)n2)ccc1O,11.2%,-45.2% (active),16.4%,20.1%,0.953% (active),52%,10.8%,
COc1ccc(-c2cc(-c3cccnc3)nc(S(=O)(=O)CC(=O)Nc3ccc(C)cc3)c2C#N)cc1OC,64%,98.6%,98.3%,88.4%,85.8%,91.9%,,
Nc1nc2c(nnn2Cc2ccc(Cl)c(Cl)c2)c(=O)[nH]1,84.3%,,99.9%,93.7%,104%,116%,90.2%,99.4%
COc1cc(/C=C\C(C)=N\Nc2ccccc2)ccc1O,68%,69.7%,,82.4%,91.4%,,52.8%,102%
N#CC1c2ccccc2C=CN1C(=O)N(c1ccccc1)c1ccccc1 (stereo unspecified),-1.33% (active),58.7%,,49.9%,26.5%,96.8%,102%,74.1%
O=C(c1ccc(Cl)cc1)c1ccc(Cl)cc1,101%,107%,103%,104%,110%,96.7%,,
COC(=O)Nc1ccc2ccc3c(NC(=O)OC)ccc4ccc1c2c43 (tested in a mixture with another compound),49.6%,-22.3% (active),39.4%,31.4%,21.7%,57.9%,32.7%,
c1ccc2nc(Cn3c[n+](Cc4ccc5ccccc5n4)c4ccccc43)ccc2c1,10.6%,9.62% (active),45.3%,22.9%,18.1%,32.9%,21.9%,
O=C1NC(=O)/C(=C\c2ccco2)S1,95.4%,,100%,104%,108%,,103%,104%
Cc1ccc2nc(SCC(=O)Nc3ccc(-c4nc5ccccc5s4)c(Cl)c3)[nH]c2c1,99.2%,111%,,90.6%,101%,,115%,103%
Cc1cc(=O)oc2cc(OCCn3c(C)nn(-c4ccc(Cl)cc4)c3=O)ccc12,47.4%,-38.6% (active),,15.8%,15.1%,,31.4%,56.7%
CCCCCCCSc1ncnc2[nH]ncc12,51.9%,,61.9%,81.7%,62.7%,,83.2%,88.4%
